The source made the active and inactive calls.

This passage reports composite z-score and z-score results from PubChem BioAssay.

The subject of assay [1] is Plasmodium falciparum Sir2 (PF13_0152, Sir2A). Description: Plasmodium falciparum Sir2A binding compounds – biochemical, small-molecule microarray, 635 nm fluorescence, primary screen (AID 1098).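 Also: score merges spot fluorescence intensity with its signal-to-noise ratio.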 To be noted: fluorescence 635 nm, higher = more signal.
A short description of assay [2]: probe aDKK1 binding to arrayed compounds – biochemical, biotinylated probe, 635/667 nm fluorescence, primary screen (AID 1099).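 Also: score merges 667nm spot fluorescence with signal to noise across triplicate slides; reference of the scale not given here.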 Conditions: small-molecule microarray, higher = more signal.
Assay [3] can be described thus: probe aCHRDL2 binding to arrayed compounds – biochemical, biotinylated probe, 635/667 nm fluorescence, primary screen (AID 1100). Conditions: small-molecule microarray, higher = more signal.
Assay [4] can be described thus: change in splice reporter luminescence, either direction, cell-based, HEK293, spliceosome inhibition project, primary screen (AID 1101).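 Also: HEK293 cells carrying a splicing-competent luciferase reporter gene; test concentration not given here.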 To be noted: HEK293 splicing luciferase reporter, 24 h, higher = more signal, called active from +8 up or from −8 down.
Assay [5] deals with Fibroblast growth factor 10 (Homo sapiens) (UniProt O15520). Description: compounds binding fibroblast growth factor 10 – biochemical, small-molecule microarray, 635 nm fluorescence, primary screen (AID 1102). To be noted: FGF10 binding, fluorescence 635 nm, higher = more signal.
Sequence of Fibroblast growth factor 10 (Homo sapiens) (O15520 whole entry, looked up): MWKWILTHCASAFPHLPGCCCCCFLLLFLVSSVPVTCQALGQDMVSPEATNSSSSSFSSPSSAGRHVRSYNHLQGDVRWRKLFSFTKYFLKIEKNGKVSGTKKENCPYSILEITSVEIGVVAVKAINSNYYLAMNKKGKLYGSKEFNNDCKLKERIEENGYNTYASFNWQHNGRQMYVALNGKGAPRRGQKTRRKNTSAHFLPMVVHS
For assay [6], the system named is glycogen synthase kinase-3 (GSK3A per assay name; protocol says GSK3B). The assay can be described thus: compounds binding glycogen synthase kinase-3 – biochemical, small-molecule microarray, 635 nm fluorescence, GSK3A, primary screen (AID 1103). Also: the record names both GSK3A and GSK3B. Conditions: fluorescence 635 nm, higher = more signal.
In assay [7] the target is Epidermal growth factor receptor (Homo sapiens) (UniProt P00533). The assay can be described thus: compounds binding epidermal growth factor receptor – biochemical, small-molecule microarray, 635 nm fluorescence, primary screen (AID 1104).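 Also: score merges 667 nm emission intensity with spot signal to noise over triplicate slides.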 To be noted: EGFR binding, higher = more signal.
Sequence of Epidermal growth factor receptor (Homo sapiens) (P00533 whole entry, looked up): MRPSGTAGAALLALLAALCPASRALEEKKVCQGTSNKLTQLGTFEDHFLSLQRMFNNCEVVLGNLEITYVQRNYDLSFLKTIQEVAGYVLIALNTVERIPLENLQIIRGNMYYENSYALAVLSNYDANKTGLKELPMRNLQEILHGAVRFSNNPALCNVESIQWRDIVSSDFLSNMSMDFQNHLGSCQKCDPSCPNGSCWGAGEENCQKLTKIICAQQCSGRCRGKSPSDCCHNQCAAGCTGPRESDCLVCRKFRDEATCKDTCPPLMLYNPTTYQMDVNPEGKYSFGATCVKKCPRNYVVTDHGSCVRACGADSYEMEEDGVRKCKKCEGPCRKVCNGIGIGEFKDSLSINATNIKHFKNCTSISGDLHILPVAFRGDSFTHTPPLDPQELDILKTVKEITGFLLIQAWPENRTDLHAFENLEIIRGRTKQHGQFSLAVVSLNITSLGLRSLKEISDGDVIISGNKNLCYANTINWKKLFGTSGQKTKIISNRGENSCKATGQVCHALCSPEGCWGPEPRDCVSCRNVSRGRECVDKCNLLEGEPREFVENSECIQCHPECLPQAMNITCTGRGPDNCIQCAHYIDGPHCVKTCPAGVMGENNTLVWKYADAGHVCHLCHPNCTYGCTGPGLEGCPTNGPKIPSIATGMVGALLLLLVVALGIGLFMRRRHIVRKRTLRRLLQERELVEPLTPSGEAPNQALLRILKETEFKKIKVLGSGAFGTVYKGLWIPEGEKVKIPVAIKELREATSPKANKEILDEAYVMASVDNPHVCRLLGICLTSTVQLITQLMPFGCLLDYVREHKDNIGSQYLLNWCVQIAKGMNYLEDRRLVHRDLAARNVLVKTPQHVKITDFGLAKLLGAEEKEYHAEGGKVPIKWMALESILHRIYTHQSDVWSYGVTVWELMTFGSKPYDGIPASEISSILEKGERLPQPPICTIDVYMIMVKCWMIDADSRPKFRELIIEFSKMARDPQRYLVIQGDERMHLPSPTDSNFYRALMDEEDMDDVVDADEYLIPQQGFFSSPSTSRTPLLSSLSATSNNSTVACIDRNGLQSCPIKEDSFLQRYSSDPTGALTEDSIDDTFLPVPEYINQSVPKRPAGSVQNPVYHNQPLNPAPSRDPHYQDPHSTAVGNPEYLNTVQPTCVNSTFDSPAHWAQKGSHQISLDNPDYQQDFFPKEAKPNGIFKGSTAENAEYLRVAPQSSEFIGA
Assay [8] has as its target Follistatin-related protein 3 (Homo sapiens) (UniProt O95633). Description: compounds binding follistatin-related protein 3 – biochemical, small-molecule microarray, 635 nm fluorescence, primary screen (AID 1105).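 Also: score merges emission near 667 nm and signal to noise per printed spot across three slides.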 Conditions: FSTL3 binding, higher = more signal.
Assay [9] has as its target Dickkopf-related protein 1 (Homo sapiens) (UniProt O94907). The assay can be described thus: small molecules binding DKK1 protein – biochemical, small-molecule microarray, 635 nm fluorescence scan, primary screen (AID 1106).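 Also: score merges emission near 667 nm with signal to noise over three replicate slides.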 Conditions: higher = more signal.
The test system of assay [10] is Inhibin beta A chain (activin A). The assay can be described thus: small molecules binding activin A – biochemical, small-molecule microarray, 635 nm fluorescence scan, primary screen (AID 1107).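 Also: mouse activin A protein probed at 4.33 µg/mL on printed slides; score merges bound-protein fluorescence near 667 nm with spot signal-to-noise.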 To be noted: INHBA, higher = more signal.

Sequence of Dickkopf-related protein 1 (Homo sapiens) (O94907 whole entry, looked up): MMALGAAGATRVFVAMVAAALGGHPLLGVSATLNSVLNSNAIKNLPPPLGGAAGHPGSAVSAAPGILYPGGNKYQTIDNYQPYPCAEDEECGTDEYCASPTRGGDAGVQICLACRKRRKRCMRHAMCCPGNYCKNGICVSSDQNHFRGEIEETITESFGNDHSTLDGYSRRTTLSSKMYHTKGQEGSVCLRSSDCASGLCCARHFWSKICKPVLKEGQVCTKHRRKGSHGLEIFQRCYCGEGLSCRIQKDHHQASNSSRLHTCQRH
Sequence of Follistatin-related protein 3 (Homo sapiens) (O95633 whole entry, looked up): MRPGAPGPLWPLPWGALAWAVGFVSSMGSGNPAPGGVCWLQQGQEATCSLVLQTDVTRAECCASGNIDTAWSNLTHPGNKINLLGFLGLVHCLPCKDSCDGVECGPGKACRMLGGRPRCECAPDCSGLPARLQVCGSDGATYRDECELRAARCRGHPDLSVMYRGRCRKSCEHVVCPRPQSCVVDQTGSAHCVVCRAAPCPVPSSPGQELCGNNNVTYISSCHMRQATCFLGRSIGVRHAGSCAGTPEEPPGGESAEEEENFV

Take `Cc1c(-c2ccc(-c3ccc(Cl)c(Cl)c3)o2)nc(-c2ccccc2)c2c1CO[Si]2(C(C)C)C(C)C`: the composite z-score in [1] was 0.872; in assay [2], -0.186; in assay [3], 0.11; in assay [5] it was 0.316; in assay [6], -0.449; in [7], -0.532. Besides, the composite z-score in assay [8] was -0.382; in assay [9] it was -0.234; in [10], 0.938. Further, the z-score in assay [4] is 2.11 (inactive).
On to `O=C1O[C@@H](c2ccccc2)[C@@H](c2ccccc2)N2[C@@H](c3ccc(OCCO)cc3)[C@]3(C(=O)Nc4ccc(C#CCCO)cc43)[C@@H](C(=O)Nc3nc4ccccc4s3)[C@H]12`, for which the composite z-score in assay [1] is 1.08; in [2], 0.49; in assay [3], 0.683; in [5], 0.975; in assay [6] it was 1.29; in assay [7], 0.367. The composite z-score in [8] turned out to be 1.08; in assay [9], 0.0321; in assay [10], 0.655. For the same compound, in assay [4], the z-score is -0.288 (inactive).
Take `CC(C)CNC(=O)[C@@H]1c2ccccc2C(=O)N(CC23CC4CC(CC(C4)C2)C3)[C@H]1c1ccc(CO)cc1`: the composite z-score in [1] is 0.248; in assay [2], 0.031; in assay [3] it was 0.446; in [5], 0.124; in assay [6] it was 1.02; in [7], 0.0591. In addition, the composite z-score was 0.777 in assay [8], -0.0314 in [9] and 0.471 in assay [10]. For the same compound, in [4], the z-score is -1.46 (inactive).
As to `C=CCC(OC(C)=O)[C@@H]1[C@@H](N(Cc2ccc(-c3cccc(C(F)(F)F)c3)o2)C(=O)c2cccc3ccccc23)c2cc(OCCCO)ccc2N1C(=O)c1ccc2ccccc2n1` (stereo not given in full), the composite z-score is 0.765 in assay [1]; -0.262 in assay [2]; 0.52 in assay [3]; 0.0448 in [5]; -0.684 in assay [6]; -0.117 in [7]. The composite z-score in [8] came to 0.113; in [9], 0.144; in assay [10], 1.47. The z-score in assay [4] was -1.29 (inactive).
Turning to `CC(C)[C@@H](C(=O)O)n1cc(-c2ccccc2)nn1`, the composite z-score in [1] is 0.377; in [2] it was 0.824; in assay [3], 0.69; in assay [5], 0.737; in [6] it was 1.27; in assay [7] it was 0.262. The figures for the composite z-score in assay [8], in assay [9] and in [10] were 0.256, 0.0435 and 0.48, respectively. For the same compound, the z-score in assay [4] is 0.317 (inactive).
In the case of `C=CCNC(=O)[C@H]1[C@@H]2C(=O)O[C@@H](c3ccccc3)[C@@H](c3ccccc3)N2[C@@H](c2ccc(O)cc2)[C@]12C(=O)Nc1ccc(C#CC3=CCCCC3)cc12`, the composite z-score came out at 1.14 in [1]; 0.593 in assay [2]; 0.662 in assay [3]; 0.703 in assay [5]; 1.13 in assay [6]; 0.859 in [7]. Also, the figures for the composite z-score in assay [8], in [9] and in [10] were 0.696, 0.909 and 1.31, respectively. The z-score in assay [4] is 0.622 (inactive).
For `CN1C(=O)C2C=CC(C(O)c3ccc(-c4ccccc4)s3)N(Nc3ccccc3)C2C1=O` (stereo not given), the composite z-score in assay [1] turned out to be 1.27; in [2] it was 0.644; in assay [3] it was 1.1; in [5], 0.737; in assay [6] it was 0.703; in assay [7], 0.138. Also, the composite z-score in assay [8] is 0.898; in assay [9] it was -0.0947; in [10], 1.23. Also, the z-score in assay [4] is 1.43 (inactive).
For `COc1ccc([Si](C)(C)[C@H]2[C@H](CCO)O[C@@]3(C(=O)N(Cc4ccccc4)c4ccc(N(C=O)c5ccccc5)cc43)[C@@H]2C)cc1`, the composite z-score is 0.638 in assay [1]; 0.0036 in assay [2]; -0.19 in assay [3]; 0.651 in [5]; -0.273 in [6]; 0.0677 in assay [7]. Besides, the composite z-score in [8] was 0.618; in [9], 0.167; in assay [10], 0.2. Further, in assay [4], the z-score was -0.663 (inactive).
On to `CC(C)C[C@@H]1NC(=O)[C@@]23C(=O)N[C@@H](Cc4ccccc4)C2[C@H](C)[C@@]2(C)O[C@H]2C3/C=C/C/C=C\CNC(=O)[C@@H](CC(C)C)NC1=O` (stereo not given in full), for which the composite z-score in assay [1] was 0.331; in assay [2] it was -0.299; in [3] it was -0.496; in assay [5] it was 0.37; in [6], 0.193; in assay [7] it was 0.367. In addition, the composite z-score amounted to 1.1 in assay [8], 0.511 in [9] and 0.904 in assay [10]. Further, the z-score in assay [4] was -0.958 (inactive).
As to `COc1cc2c(cc1O)C(c1ccc(CN3CCCC3)cc1)N(Cc1ccc([N+](=O)[O-])o1)CC2` (stereo not given), the composite z-score in assay [1] is 1.23; in assay [2] it was -0.276; in assay [3] it was -0.0934; in assay [5], 0.116; in [6], -0.903; in [7], -0.0173. Moreover, the composite z-score in assay [8] is 0.0429; in assay [9] it was -0.299; in [10] it was -0.289. Further, the z-score in assay [4] is 0.982 (inactive).
With `O=C1C2C=CC(C(O)C(c3ccccc3)c3ccccc3)N(Nc3ccccc3)C2C(=O)N1c1ccccc1` (stereo not given), the composite z-score in assay [1] was determined as 1.46; in [2], 0.467; in [3], 0.741; in [5], 0.68; in assay [6], 1.32; in [7], 0.385. Further, the composite z-score in assay [8] was 1.44; in assay [9], -0.42; in [10] it was 0.221. Besides, the z-score in assay [4] is -0.384 (inactive).
In the case of `CC(C)C(=C=CC[C@@H](O)c1ccc(OCCO)cc1)CCO`, the composite z-score is 0.959 in assay [1]; -0.233 in [2]; 0.0776 in assay [3]; 0.688 in assay [5]; -0.579 in assay [6]; -0.395 in [7]. Moreover, the composite z-score was 0.196 in [8], -0.117 in assay [9] and 0.516 in assay [10]. For the same compound, the z-score in assay [4] was -0.35 (inactive).
`CCOC(=O)C1=CC[C@@H](c2ccccc2)N(S(=O)(=O)c2ccc(C)cc2)[C@H]1C#N`: the composite z-score is 1.54 in assay [1]; 0.507 in assay [2]; 0.56 in assay [3]; 0.417 in assay [5]; 0.73 in [6]; -0.106 in [7]. In addition, the composite z-score in [8] was -0.111; in [9], -0.377; in assay [10] it was -0.0426. Besides, the z-score in [4] was 0.705 (inactive).
